Assay [1] can be described thus: ATG_TAL_CIS: Attagene CIS-FACTORIAL HepG2 Assay for human TAL Basal Promoter (AID 2282966).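 Note: background control endpoint measuring basal TAL promoter reporter mRNA not a specific factor.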 The following applies: HepG2 Attagene cis-factorial TAL promoter reporter; actives raise or lower the signal. The method, boiled down: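 Steps: transfect HepG2 with multiple reporter transcription units; dose 24 h; isolate RNA, reverse-transcribe, PCR-amplify, label with 6-FAM, digest with HpaI; resolve by capillary electrophoresis. Bidirectional fitting against DMSO baseline.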

Assay [2] is described as follows: ATG_VDRE_CIS: Attagene CIS-FACTORIAL HepG2 Assay for human Vitamin D Receptor Element (VDRE) (AID 2282968). The following applies: HepG2 VDRE cis-reporter transcription, actives raise or lower the signal. The essentials:
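Cell-based multiplexed reporter format in human liver HepG2 cells, 24 h post-dose. Fluorescence from capillary electrophoresis of reporter cDNA gives the signal, with DMSO as negative control and baseline.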

Assay [3] concerns the target X-box-binding protein 1 (Homo sapiens) (UniProt P17861). In words: ATG_Xbp1_CIS: Attagene CIS-FACTORIAL HepG2 Assay for human X-box Binding Protein 1 (XBP1) (AID 2282972). Particulars: HepG2 XBP1 cis-element reporter, Attagene multiplex; actives raise or lower the signal. The essentials: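 HepG2 cells transiently transfected with cis-regulated multiple reporter transcription units; endogenous transcription factor activity measured 24 hours after chemical dosing. Reporter mRNA quantified by RT-PCR, 6-FAM primer extension, HpaI digestion and capillary electrophoresis; bidirectional fitting versus DMSO.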

Assay [4] can be described thus: ATG_M_19_TRANS: Attagene TRANS-FACTORIAL HepG2 Assay for M19 Transcription Factor (Internal Marker) (AID 2282974; active = hit-call score of the fitted dose curve at least 0.9, where 1 is the maximum). The following applies: HepG2 Attagene TRANS-FACTORIAL M19 internal marker reporter. The essentials: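 24 h chemical exposure of transiently transfected HepG2 (MRTU library). RNA → oligo(dT) RT → PCR → 6-FAM labelling → HpaI cut → CE fluorescence. Positive-direction fit vs DMSO baseline; background internal-marker readout.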

For assay [5], the target named is Bile acid receptor (Homo sapiens) (UniProt Q96RI1). Nature of the assay: ATG_FXR_TRANS: Attagene TRANS-FACTORIAL HepG2 Assay for Farnesoid X Receptor (FXR) (AID 2282979; active = hit-call score of the fitted dose curve at least 0.9, where 1 is the maximum;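 note: hits raise reporter mRNA above DMSO so AC50 marks FXR activation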). Particulars: HepG2 Attagene TRANS FXR-GAL4 reporter transcription. The essentials: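 After 24 h chemical treatment of transfected HepG2 cells, GAL4-UAS reporter transcripts driven by an exogenous FXR-GAL4 fusion were measured by RT-PCR and capillary electrophoresis. Increases over DMSO were fitted.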
Bile acid receptor (Homo sapiens), sequence (Q96RI1 whole entry, looked up, the tested form may be a part): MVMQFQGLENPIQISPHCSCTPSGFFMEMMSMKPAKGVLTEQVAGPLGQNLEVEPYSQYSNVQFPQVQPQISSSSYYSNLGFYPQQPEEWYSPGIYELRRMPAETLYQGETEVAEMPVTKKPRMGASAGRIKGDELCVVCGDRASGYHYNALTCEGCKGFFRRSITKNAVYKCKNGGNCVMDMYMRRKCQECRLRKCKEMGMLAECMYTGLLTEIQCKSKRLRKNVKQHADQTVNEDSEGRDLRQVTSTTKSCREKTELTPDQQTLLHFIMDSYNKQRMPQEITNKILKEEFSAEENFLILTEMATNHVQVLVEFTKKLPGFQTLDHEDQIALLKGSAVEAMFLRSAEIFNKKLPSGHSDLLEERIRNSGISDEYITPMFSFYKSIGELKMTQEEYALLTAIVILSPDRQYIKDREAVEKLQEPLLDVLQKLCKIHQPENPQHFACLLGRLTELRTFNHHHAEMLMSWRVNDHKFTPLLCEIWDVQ

Assay [6] concerns the target Oxysterols receptor LXR-alpha (Homo sapiens) (UniProt Q13133). In words: ATG_LXRa_TRANS: Attagene TRANS-FACTORIAL HepG2 Assay for human Liver X Receptor alpha (LXRa) (AID 2282980; active = hit-call score of the fitted dose curve at least 0.9, where 1 is the maximum). The following applies: HepG2 Attagene TRANS reporter, LXRa transactivation. The essentials: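 In this multiplexed TRANS system, compounds act on HepG2 cells carrying GAL4-UAS reporter units and a receptor-GAL4 fusion for 24 h. Induced reporter RNA is amplified, fluorescently labelled and sized by capillary electrophoresis, with DMSO as baseline.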

Assay [7] addresses Hepatocyte nuclear factor 4-alpha (Homo sapiens) (UniProt P41235). In words: ATG_HNF4a_TRANS: Attagene TRANS-FACTORIAL HepG2 Assay for human Hepatocyte Nuclear Factor 4 alpha (HNF4a) (AID 2282982; active = hit-call score of the fitted dose curve at least 0.9, where 1 is the maximum). The following applies: HepG2 HNF4a transactivation reporter, mRNA readout. The essentials: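 Gain-of-signal mRNA induction, relative to DMSO vehicle, was read after 24 h compound treatment of HepG2 cells bearing transfected GAL4-UAS reporters. Detection used RT-PCR, 6-FAM primer extension and capillary electrophoresis.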

The nature of assay [8]: ATG_M_32_TRANS: Attagene TRANS-FACTORIAL HepG2 Assay for M32 Transcription Factor (Internal Marker) (AID 2282984; active = hit-call score of the fitted dose curve at least 0.9, where 1 is the maximum;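 note: transcript level of a background control reporter unit measured by RT-PCR and capillary electrophoresis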). Particulars: HepG2 Attagene TRANS M32 internal marker reporter. The method, boiled down: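 Capillary electrophoresis of 6-FAM-labelled reporter fragments gives the signal; data fitted for gain over DMSO negative control. Source: HepG2 cells bearing transient multiple reporter transcription units, 24 h exposure.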

Assay [9] addresses Nuclear receptor subfamily 4 group A member 2 (Homo sapiens) (UniProt P43354). Nature of the assay: ATG_NURR1_TRANS: Attagene TRANS-FACTORIAL HepG2 Assay for human Nuclear Receptor Related Protein 1 (NURR1) (AID 2282985; active = hit-call score of the fitted dose curve at least 0.9, where 1 is the maximum). The following applies: HepG2 Attagene TRANS reporter, mRNA readout. The essentials:
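HepG2 / transient MRTU transfection / 24 h compound exposure / RT-PCR + CE fluorescence of reporter mRNA / gain-of-signal vs DMSO.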

The target of assay [10] is Transcriptional activator Myb (Homo sapiens) (UniProt P10242). Nature of the assay: ATG_Myb_CIS: Attagene CIS-FACTORIAL HepG2 Assay for human Myeloblastosis (Myb) Proto-Oncogene Transcription Factor (AID 2282986). The following applies: HepG2 Attagene CIS-FACTORIAL Myb reporter transcription; actives raise or lower the signal. The method, boiled down:
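HepG2, transient MRTU transfection (cis-element promoters, endogenous TF activity), 24 h compound exposure. Readout: reporter mRNA via RT-PCR, 6-FAM labeling, HpaI digest, capillary electrophoresis. Gain/loss fit vs DMSO.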

Assay [11] deals with Nuclear respiratory factor 1 (Homo sapiens) (UniProt Q16656). In words: ATG_NRF1_CIS: Attagene CIS-FACTORIAL HepG2 Assay for human Nuclear Respiratory Factor 1 (NRF1) Orphan Gene (AID 2282987). The following applies: HepG2 NRF1 cis-element reporter, Attagene multiplex; actives raise or lower the signal. The method, boiled down:
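Endogenous NRF1-driven reporter transcription measured in transiently transfected human HepG2 liver cells. Readout: reporter mRNA by RT-PCR and capillary electrophoresis with fluorescence detection, 24 h post-dosing. Gain or loss of signal fitted relative to DMSO baseline.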

Assay [12] is described as follows: ATG_NFI_CIS: Attagene CIS-FACTORIAL HepG2 Assay for human Nuclear Factor I (NFI) (AID 2282989). The following applies: HepG2 cis-regulatory reporter, NFI response element transcription; actives raise or lower the signal. The essentials: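 Multiplexed cis-reporter system in human HepG2 cells reports native TF activity as reporter mRNA induction 24 h post-dose. Fragments labelled with 6-FAM, HpaI-digested and resolved by capillary electrophoresis; activity fitted both directions versus DMSO.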

Assay [13] deals with Glucocorticoid receptor (Homo sapiens) (UniProt P04150). Nature of the assay: ATG_GR_TRANS: Attagene TRANS-FACTORIAL HepG2 Assay for human Glucocorticoid Receptor (GR) (AID 2282978; active = hit-call score of the fitted dose curve at least 0.9, where 1 is the maximum;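 note: activators score as hits since higher reporter transcript over DMSO is fitted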). The following applies: HepG2 Attagene TRANS GR reporter, mRNA transcription. The method, boiled down:
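Transient MRTU transfection of HepG2 (GAL4-UAS reporters, exogenous NR-GAL4 chimeras), 24 h dosing. Readout: reporter transcript via RT-PCR + capillary electrophoresis fluorescence. Positive direction vs DMSO baseline.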

Assay [14] can be described thus: ATG_M_06_TRANS: Attagene TRANS-FACTORIAL HepG2 Assay for M06 Transcription Factor (Internal Marker) (AID 2282983; active = hit-call score of the fitted dose curve at least 0.9, where 1 is the maximum). Particulars: HepG2 Attagene TRANS M06 internal marker reporter. The method, boiled down:
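Internal-marker background readout from a multiplexed TRANS reporter system in HepG2; 24 h dosing; mRNA induction quantified by RT-PCR plus capillary electrophoresis fluorescence; DMSO as negative control and baseline.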

Assay [15] has as its target Oxysterols receptor LXR-beta (Homo sapiens) (UniProt P55055). In words: ATG_LXRb_TRANS: Attagene TRANS-FACTORIAL HepG2 Assay for human Liver X Receptor beta (LXRb) (AID 2282981; active = hit-call score of the fitted dose curve at least 0.9, where 1 is the maximum). Particulars: HepG2 Attagene TRANS GAL4-LXRb reporter, mRNA. The essentials: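 Gain-of-signal mRNA reporter endpoint, DMSO as negative control. Transiently transfected HepG2 cells carrying the NR-Gal4 chimera and GAL4-UAS reporter units were treated 24 h; transcripts quantified by RT-PCR and capillary electrophoresis fluorescence.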

For assay [16], the target named is Nuclear receptor subfamily 1 group I member 3 (Homo sapiens) (UniProt Q14994). Nature of the assay: ATG_CAR_TRANS: Attagene TRANS-FACTORIAL HepG2 Assay for human Constitutive Androstane Receptor (CAR) (AID 2282969; active = hit-call score of the fitted dose curve at least 0.9, where 1 is the maximum;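 note: activators raise reporter mRNA above DMSO so AC50 marks induction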). Particulars: HepG2 Attagene TRANS-FACTORIAL CAR reporter. The essentials: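 HepG2 cells transiently transfected with GAL4-UAS reporter units; TRANS format reads activity of exogenous chimeric NR-Gal4 protein. After 24 h dosing, reporter mRNA quantified by RT-PCR, 6-FAM labelling and capillary electrophoresis; gain of signal fitted against DMSO.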
Nuclear receptor subfamily 1 group I member 3 (Homo sapiens), sequence (Q14994 whole entry, looked up, the tested form may be a part): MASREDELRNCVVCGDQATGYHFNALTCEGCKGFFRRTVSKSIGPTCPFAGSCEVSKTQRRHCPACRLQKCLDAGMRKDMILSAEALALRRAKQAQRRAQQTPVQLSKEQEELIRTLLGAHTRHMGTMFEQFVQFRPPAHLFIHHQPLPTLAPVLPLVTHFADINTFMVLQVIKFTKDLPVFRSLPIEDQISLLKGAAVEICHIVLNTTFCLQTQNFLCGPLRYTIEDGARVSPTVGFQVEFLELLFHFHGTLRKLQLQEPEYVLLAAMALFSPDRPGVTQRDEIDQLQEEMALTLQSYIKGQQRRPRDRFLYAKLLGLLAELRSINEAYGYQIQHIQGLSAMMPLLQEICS

The target of assay [17] is Steroid hormone receptor ERR1 (Homo sapiens) (UniProt P11474). In words: ATG_ERRa_TRANS: Attagene TRANS-FACTORIAL HepG2 Assay for human Estrogen-Related Receptor alpha (ERRa) (AID 2282971; active = hit-call score of the fitted dose curve at least 0.9, where 1 is the maximum). The following applies: HepG2 Attagene TRANS reporter, ERRa transactivation. The method, boiled down: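 Signal gain relative to DMSO for an ERRa-Gal4 chimeric receptor, read as reporter mRNA by RT-PCR/capillary electrophoresis. Human HepG2 liver cells, transient multiplex reporter transfection, 24 h chemical exposure.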

In assay [18] the target is Estrogen-related receptor gamma (Homo sapiens) (UniProt P62508). In words: ATG_ERRg_TRANS: Attagene TRANS-FACTORIAL HepG2 Assay for human Estrogen-Related Receptor gamma (ERRg) (AID 2282977; active = hit-call score of the fitted dose curve at least 0.9, where 1 is the maximum;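 note: hits increase reporter signal over DMSO so potencies reflect activators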). Particulars: HepG2 Attagene TRANS reporter, ERRg transactivation. The method, boiled down:
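HepG2 cells transiently transfected with multiplexed GAL4-UAS reporter units and chimeric NR-Gal4 constructs were exposed to test chemicals for 24 h. Reporter mRNA was measured by RT-PCR, 6-FAM primer extension, HpaI digestion and capillary electrophoresis; gain-of-signal versus DMSO.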

Structures are written as SMILES. Results filed as inconclusive are left out. Activity calls are given as the source filed them. Rule for the calls, unless noted: active = hit-call score of the fitted dose curve at least 0.9, where 1 is the maximum; inactive = score below 0.9.

Outcome and AC50 data for ten compounds are collected here from PubChem BioAssay (EPA / NIEHS).

As usually defined, the AC50 is the concentration at which the activity in the assay is half-maximal.

X-box-binding protein 1 (Homo sapiens), sequence (P17861 whole entry, looked up): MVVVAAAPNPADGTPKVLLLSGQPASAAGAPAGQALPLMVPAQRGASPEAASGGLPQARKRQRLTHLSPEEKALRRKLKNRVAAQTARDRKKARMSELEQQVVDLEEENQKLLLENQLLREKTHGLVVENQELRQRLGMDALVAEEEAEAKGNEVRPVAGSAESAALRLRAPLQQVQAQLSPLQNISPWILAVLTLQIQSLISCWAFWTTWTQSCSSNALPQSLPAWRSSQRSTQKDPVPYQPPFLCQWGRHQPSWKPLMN
Hepatocyte nuclear factor 4-alpha (Homo sapiens), sequence (P41235 whole entry, looked up, the tested form may be a part): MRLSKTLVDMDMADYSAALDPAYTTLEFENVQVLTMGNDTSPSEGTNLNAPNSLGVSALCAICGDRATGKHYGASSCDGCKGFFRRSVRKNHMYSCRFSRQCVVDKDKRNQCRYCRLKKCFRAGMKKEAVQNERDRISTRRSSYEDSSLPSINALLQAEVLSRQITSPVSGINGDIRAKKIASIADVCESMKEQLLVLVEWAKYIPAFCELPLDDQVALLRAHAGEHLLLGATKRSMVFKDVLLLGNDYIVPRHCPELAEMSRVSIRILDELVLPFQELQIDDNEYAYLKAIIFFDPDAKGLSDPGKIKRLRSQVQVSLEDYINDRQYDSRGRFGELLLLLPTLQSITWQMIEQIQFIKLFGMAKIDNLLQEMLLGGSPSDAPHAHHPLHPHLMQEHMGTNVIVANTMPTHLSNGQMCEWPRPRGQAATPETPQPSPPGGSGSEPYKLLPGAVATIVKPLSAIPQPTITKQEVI
Nuclear respiratory factor 1 (Homo sapiens), sequence (Q16656 whole entry, looked up): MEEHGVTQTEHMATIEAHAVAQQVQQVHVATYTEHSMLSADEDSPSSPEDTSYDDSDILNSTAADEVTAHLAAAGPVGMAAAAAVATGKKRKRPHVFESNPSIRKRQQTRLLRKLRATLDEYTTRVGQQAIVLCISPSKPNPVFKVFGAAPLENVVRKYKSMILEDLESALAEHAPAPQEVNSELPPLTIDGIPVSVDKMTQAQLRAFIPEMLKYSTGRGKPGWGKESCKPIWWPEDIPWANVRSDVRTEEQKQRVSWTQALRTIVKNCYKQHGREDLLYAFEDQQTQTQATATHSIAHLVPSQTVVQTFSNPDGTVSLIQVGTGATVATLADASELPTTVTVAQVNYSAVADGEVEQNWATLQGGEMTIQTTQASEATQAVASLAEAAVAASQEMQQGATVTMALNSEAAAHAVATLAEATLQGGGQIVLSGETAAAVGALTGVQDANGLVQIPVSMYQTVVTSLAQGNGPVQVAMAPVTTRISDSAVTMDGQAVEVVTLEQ
Transcriptional activator Myb (Homo sapiens), sequence (P10242 whole entry, looked up): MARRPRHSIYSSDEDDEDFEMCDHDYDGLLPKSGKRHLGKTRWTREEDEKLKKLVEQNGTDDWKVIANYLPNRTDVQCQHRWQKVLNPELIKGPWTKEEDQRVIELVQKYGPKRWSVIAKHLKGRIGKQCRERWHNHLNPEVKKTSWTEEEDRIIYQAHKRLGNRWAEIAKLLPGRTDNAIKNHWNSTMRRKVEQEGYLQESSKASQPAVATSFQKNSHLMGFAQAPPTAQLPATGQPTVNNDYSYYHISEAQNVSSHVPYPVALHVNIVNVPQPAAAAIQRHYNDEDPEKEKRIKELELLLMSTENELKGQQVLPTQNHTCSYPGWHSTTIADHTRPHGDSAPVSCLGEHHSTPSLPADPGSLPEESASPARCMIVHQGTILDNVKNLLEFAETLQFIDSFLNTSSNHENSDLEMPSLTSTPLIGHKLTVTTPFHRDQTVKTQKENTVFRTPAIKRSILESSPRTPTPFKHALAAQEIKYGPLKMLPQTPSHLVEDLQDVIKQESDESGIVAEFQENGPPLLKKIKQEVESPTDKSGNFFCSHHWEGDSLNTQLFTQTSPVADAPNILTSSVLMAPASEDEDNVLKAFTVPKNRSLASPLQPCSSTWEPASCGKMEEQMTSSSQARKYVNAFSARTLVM
Oxysterols receptor LXR-alpha (Homo sapiens), sequence (Q13133 whole entry, looked up, the tested form may be a part): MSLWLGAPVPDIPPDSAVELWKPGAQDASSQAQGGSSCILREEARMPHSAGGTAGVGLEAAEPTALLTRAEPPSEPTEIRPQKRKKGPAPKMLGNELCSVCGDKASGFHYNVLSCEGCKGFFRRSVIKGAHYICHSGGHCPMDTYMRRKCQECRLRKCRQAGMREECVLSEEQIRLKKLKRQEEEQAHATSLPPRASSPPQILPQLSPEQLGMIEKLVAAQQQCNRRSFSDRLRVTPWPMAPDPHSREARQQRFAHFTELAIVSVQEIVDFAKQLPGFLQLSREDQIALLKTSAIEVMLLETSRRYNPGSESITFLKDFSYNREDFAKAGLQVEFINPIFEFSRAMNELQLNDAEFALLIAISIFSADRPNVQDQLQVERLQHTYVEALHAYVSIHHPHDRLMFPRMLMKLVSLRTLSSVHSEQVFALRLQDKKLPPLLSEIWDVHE
Glucocorticoid receptor (Homo sapiens), sequence (P04150 whole entry, looked up, the tested form may be a part): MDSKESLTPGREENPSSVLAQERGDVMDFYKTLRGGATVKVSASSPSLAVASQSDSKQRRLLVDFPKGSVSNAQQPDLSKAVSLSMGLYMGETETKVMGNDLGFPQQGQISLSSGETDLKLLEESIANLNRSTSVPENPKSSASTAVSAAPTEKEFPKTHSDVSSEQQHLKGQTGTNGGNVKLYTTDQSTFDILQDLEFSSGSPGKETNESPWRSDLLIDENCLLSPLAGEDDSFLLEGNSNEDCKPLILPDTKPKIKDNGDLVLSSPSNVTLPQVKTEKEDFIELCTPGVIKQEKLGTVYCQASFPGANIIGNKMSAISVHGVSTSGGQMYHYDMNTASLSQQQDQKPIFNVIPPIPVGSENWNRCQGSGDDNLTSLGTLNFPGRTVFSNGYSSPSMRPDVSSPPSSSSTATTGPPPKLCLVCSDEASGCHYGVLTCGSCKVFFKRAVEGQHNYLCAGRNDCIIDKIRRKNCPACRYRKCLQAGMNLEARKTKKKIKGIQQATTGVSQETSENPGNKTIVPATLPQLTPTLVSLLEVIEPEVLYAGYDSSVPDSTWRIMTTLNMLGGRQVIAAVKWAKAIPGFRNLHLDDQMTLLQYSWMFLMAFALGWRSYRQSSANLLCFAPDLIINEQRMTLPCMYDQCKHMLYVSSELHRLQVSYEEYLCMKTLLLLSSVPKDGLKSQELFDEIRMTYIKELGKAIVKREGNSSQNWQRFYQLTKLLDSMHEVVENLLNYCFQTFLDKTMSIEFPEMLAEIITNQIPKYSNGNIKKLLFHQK
Nuclear receptor subfamily 4 group A member 2 (Homo sapiens), sequence (P43354 whole entry, looked up): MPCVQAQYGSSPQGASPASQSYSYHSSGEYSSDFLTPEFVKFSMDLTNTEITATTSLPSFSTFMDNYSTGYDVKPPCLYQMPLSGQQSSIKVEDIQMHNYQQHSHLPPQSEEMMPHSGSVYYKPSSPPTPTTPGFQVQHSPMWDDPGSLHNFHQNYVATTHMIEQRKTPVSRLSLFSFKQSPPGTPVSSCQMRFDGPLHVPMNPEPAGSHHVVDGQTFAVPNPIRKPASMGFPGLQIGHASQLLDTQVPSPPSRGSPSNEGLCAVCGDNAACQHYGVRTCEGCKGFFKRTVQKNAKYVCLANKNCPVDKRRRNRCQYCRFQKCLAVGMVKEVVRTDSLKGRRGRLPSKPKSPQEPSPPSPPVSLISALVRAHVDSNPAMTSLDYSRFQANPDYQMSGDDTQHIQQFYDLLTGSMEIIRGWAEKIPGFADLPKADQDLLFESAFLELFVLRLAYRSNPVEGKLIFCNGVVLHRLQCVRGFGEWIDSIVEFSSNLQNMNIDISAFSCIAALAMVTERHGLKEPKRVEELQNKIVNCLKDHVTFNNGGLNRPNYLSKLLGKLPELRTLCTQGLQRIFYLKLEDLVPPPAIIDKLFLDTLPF
Oxysterols receptor LXR-beta (Homo sapiens), sequence (P55055 whole entry, looked up, the tested form may be a part): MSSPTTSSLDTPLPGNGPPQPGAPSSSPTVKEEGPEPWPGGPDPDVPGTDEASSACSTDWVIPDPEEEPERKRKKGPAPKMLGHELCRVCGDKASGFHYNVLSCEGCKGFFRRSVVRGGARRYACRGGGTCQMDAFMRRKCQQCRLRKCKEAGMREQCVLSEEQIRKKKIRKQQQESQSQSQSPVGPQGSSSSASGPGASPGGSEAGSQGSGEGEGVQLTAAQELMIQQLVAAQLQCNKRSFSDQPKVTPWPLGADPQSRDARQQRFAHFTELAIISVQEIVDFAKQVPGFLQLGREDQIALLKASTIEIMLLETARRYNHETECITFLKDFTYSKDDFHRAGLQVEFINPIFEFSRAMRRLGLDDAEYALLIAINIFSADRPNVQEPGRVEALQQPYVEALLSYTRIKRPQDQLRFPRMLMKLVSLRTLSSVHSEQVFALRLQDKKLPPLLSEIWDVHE

Consider `CC=Cc1ccc(OC)c(OC)c1`, for which the result in assay [1], in [2], in assay [3], in assay [4], in assay [5] and in [6] was inactive. For the same compound, the outcome in [7], in assay [8], in assay [9], in assay [10], in assay [11] and in assay [12] was inactive.
On to `C=C(C)[C@H]1CC=C(C)C(=O)C1`, for which the compound was classed as inactive in [1], in assay [2], in assay [3], in assay [13], in assay [6] and in assay [7]. In addition, the compound was called inactive in [14], in [8], in assay [10], in assay [11] and in assay [12].
Regarding `CCCCCCOCCOCCO`, the compound was called inactive in assay [1], in assay [3], in [4], in assay [15], in [7] and in [14]. The compound was called inactive in assay [10], in assay [11] and in assay [12].
On to `COc1cccc(OC)c1O`, for which the outcome in assay [1], in [2], in assay [16], in assay [3], in assay [6] and in [14] was inactive. Besides, the compound was called inactive in assay [9], in assay [11] and in assay [12].
For `CCCCCCCCc1ccc(S(=O)(=O)O)cc1`, the compound was called inactive in [1], in assay [2], in assay [16], in assay [4], in assay [13] and in [5]. For the same compound, in [9], the call was inactive. The AC50 in assay [10] was 166 µM (active); in [11], 146 µM (active); in assay [12], 185 µM (active).
As to `O=C(O)c1cccnc1C(=O)O`, the compound was classed as inactive in [1], in assay [3], in assay [4], in assay [7], in [8] and in assay [10]. The compound was classed as inactive in assay [11] and in [12].
`N#Cc1ccc(CC(=O)c2cccc(C(F)(F)F)c2)cc1`: the result in [1], in [16], in [17], in assay [3], in [18] and in assay [13] was inactive. Further, the result in [7], in assay [14], in [8] and in [10] was inactive. Moreover, the AC50 in assay [2] was 26.3 µM (active); in assay [9] it was 100 µM (active); in assay [11], 100 µM (active); in assay [12], 188 µM (active).
Turning to `Nc1c(Cl)cc(Cl)cc1[N+](=O)[O-]`, the result in [1], in assay [2], in assay [6], in assay [7], in assay [14] and in assay [8] was inactive. Further, the outcome in [10], in assay [11] and in assay [12] was inactive.
For the compound `CS(C)=O`, the outcome in assay [1], in assay [2], in assay [3], in [4], in assay [13] and in [7] was inactive. For the same compound, the compound was classed as inactive in [11].
Turning to `c1ccc(Oc2ccccc2)cc1`, the call in assay [1], in assay [2], in assay [16], in [3], in assay [4] and in assay [13] was inactive. For the same compound, the compound was called inactive in [15], in [7], in assay [8], in assay [9], in assay [10] and in [11]. The compound was classed as inactive in assay [12].
